Measurements from PubChem BioAssay (Tox21).
Where “and” joins values, the source holds several entries; their conditions need not be identical. Equal entries are not always repeated. Inconclusive results are not listed. Calls of active or inactive are those of the source. Calls come from the whole dose curve; as a rule, active = well fitted cell-killing curve with a large enough effect in the repeat runs; inconclusive = weak or mixed curves, or effect the other way; inactive = flat fitted curve, though single readings scatter.

Test: qHTS assay to identify small molecule antagonists of the constitutive androstane receptor (CAR) signaling pathway - cell viability counter screen (AID 1224837); note: nearly all actives have a fitted effect of over 45% in size
Conditions: HepG2-CYP2B6-hCAR viability, CellTiter-Fluor, 23 h, co-treated with 50 nM CITCO; series mostly up to 92.4 µM; activity change, negative = cytotoxicity: at the top concentration
Excerpt: National Center for Advancing Translational Sciences [NCATS]
NIH Chemical Genomics Center [NCGC]
U.S. Environmental Protection Agency [EPA]
National Institutes of Environmental Health Sciences [NIEHS]
National Toxicology Program [NTP]
U.S. Food and Drug Administration [FDA]
The constitutive androstane receptor (CAR) is a nuclear receptor which regulates multiple drug metabolizing enzymes (DMEs) and transporters. Activating CAR will generally increase the transcription and subsequent translation of CYP2B6 and CYP3A4. These two DMEs represent about 50% of the drug metabolizing potential in the body. When CAR is deactivated, the metabolizing potential in the body will decrease, subsequently increasing the toxicity in the body or lowering the therapeutic potential of a pro-drug. Recently, there have also been studies performed indicating CARs role in energy metabolism and cancer therapy. Therefore, inhibiting CARs activity could have a potential effect on diabetes and cancer. Identifying environmental toxins and compounds which modulate CAR, through the use of the Tox21 10K compound collection, will be an important step in determining the toxicity and potential therapeutic effects these factors will have on the human body. To differentiate true CAR antagonists from cytotoxic substances, the assay is multiplexed with a cell viability assay.
Tox21 Assay Protocol Summary:
A double-stable (hCAR and CYP2B6-2.2kb) transfected cell line, derived from human hepatoma (HepG2) cells, was utilized for the duration of the quantitative high-throughput screens. The HepG2-CYP2B6-hCAR cells were dispensed at 2500 cells/4 uL/well in 1536-well white solid bottom plates using a Multidrop Combi. After the assay plates were incubated at 37 C/5% CO2 for 4 hrs, 23 nL of compounds at 15 concentrations (from 5-48 columns) or positive control (from 1 to 4 columns) were transferred to the assay plates using a Pintool station. One uL of CITCO (final concentration = 50 nM) was added, using a Flying Reagent Dispenser, inside each well. After a 23 hr incubation period at 37 C/5% CO2, 1 uL of CellTiter-Fluor reagent was added into each well of the assay plates using a Flying Reagent Dispenser. The fluorescence intensity in the plates was then measured using a ViewLux plate reader.
% is set by controls: 0 for no effect and ±100 for the full control effect; potency is the fitted concentration of half-maximal effect.

Row | SMILES | activity change, negative = cytotoxicity | Potency
1 | C=C(C)C(=O)OCCO | -0.979% (inactive) | –
2 | COc1ccc(C)cc1[N+](=O)[O-] | -3.64% (inactive) | –
3 | COCCCN1CCC(NC(=O)c2cc(Cl)c(N)c3c2OCC3)CC1 | -0.682% [at 42.5 µM] (inactive) | –
4 | CCOc1ccc(O)cc1 | -0.885% (inactive) | –
5 | CCN(CC)CCNc1ccc(CNC=O)c2sc3ccc(OC)cc3c(=O)c12 | – | 8.63 µM (active)
6 | COc1ccc2cccc(CCNC(C)=O)c2c1 | 0.252% [at 42.5 µM] (inactive) | –
7 | Nc1ncn([C@H]2C[C@H](O)[C@@H](CO)O2)c(=O)n1 | -14.1% [at 42.5 µM] (inactive) | –
8 | COc1cccc(N(C)C(=S)Oc2ccc3c(c2)CCCC3)n1 | -7.34% [at 42.5 µM] (inactive) | –
9 | CN(Cc1ccc(C(C)(C)C)cc1)Cc1cccc2ccccc12 | 13.1% [at 42.5 µM] (inactive) | –
10 | COc1cc(Cl)c(OC)cc1N | 11% (inactive) | –
11 | O=C(O)c1ccc(S(=O)(=O)O)cc1C(=O)O | -3.49% (inactive) | –
12 | CCO[Si](CCCCl)(OCC)OCC | -0.314% (inactive) | –
13 | COc1ccc(C(=O)c2ccc(OC)cc2O)c(O)c1 | -7.43% (inactive) | –
14 | O=C(NCCO[N+](=O)[O-])c1cccnc1 | 1.18% [at 42.5 µM] (inactive) | –
15 | CCC(CC)Nc1ccc(C)c(C)c1 | 3.01% (inactive) | –
16 | C[C@@H]1C[C@H]2O[C@@]3(O[C@@H]2C(C)(C)O)[C@H](O)[C@@]2(C)[C@@H]4CC[C@H]5C(C)(C)[C@@H](O[C@@H]6OC[C@@H](O)[C@H](O)[C@H]6O)CC[C@@]56C[C@@]46CC[C@]2(C)[C@@H]13 | 4.97% [at 42.5 µM] (inactive) | –
17 | C[C@@H]1C[C@H]2[C@@H]3CCC4=CC(=O)C=C[C@]4(C)[C@@]3(F)[C@@H](O)C[C@]2(C)[C@@]1(O)C(=O)COC(=O)c1ccncc1 | -6.16% [at 42.5 µM] (inactive) | –
18 | Nc1cc(C(=O)O)c(O)c(S(=O)(=O)O)c1 | 14.4% (inactive) | –
19 | CCNc1cc(O)ccc1C | 2.84% (inactive) | –
20 | O=S(c1cc(Cl)cc(Cl)c1O)c1cc(Cl)cc(Cl)c1O | -3.57% [at 42.5 µM] (inactive) | –

Row | SMILES | activity change, negative = cytotoxicity | Potency
21 | O=C1[C@H]2CCCC[C@H]2C(=O)N1CCCCN1CCN(c2nsc3ccccc23)CC1 | -4.96% [at 42.5 µM] (inactive) | –
22 | CCCCCCCC#N | 2.11% (inactive) | –
23 | C[N+](C)(C)CCOC(=O)CCC(=O)OCC[N+](C)(C)C | 0.305% [at 42.5 µM] (inactive) | –
24 | C=CC(=O)OCCOCCOCCOCCOC(=O)C=C | – | 48.8 µM (active) and 54 µM (active)
25 | O=[N+]([O-])c1ccc2[nH]ncc2c1 | 2.69% (inactive) | –
26 | CCOC(=O)NCCOc1ccc(Oc2ccccc2)cc1 | -15.7% (inactive) | –
27 | CN(C)CCN(Cc1ccsc1)c1ccccn1 | 4.61% [at 42.5 µM] (inactive) | –
28 | CCCC(=O)Nc1ccc(O)c(C(C)=O)c1 | -1.63% [at 42.5 µM] (inactive) | –
29 | Cc1cccc(Nc2ccccc2)c1 | 0.578% (inactive) | –
30 | ClCCOCCOCCCl | 0.167% (inactive) | –
31 | COCC(C)OC(C)=O (stereo not given) | -0.152% (inactive) | –
32 | C[C@H](CCC(=O)O)[C@H]1CC[C@H]2[C@@H]3CC[C@@H]4C[C@H](O)CC[C@]4(C)[C@H]3C[C@H](O)[C@]12C | -20.4% (inactive) | –
33 | C/C=C(/C(=C/C)c1ccc(OC(C)=O)cc1)c1ccc(OC(C)=O)cc1 | -7.78% [at 42.5 µM] (inactive) | –
34 | CN(C)CCOC(c1ccccc1)c1ccc(Br)cc1 (stereo not given) | -14% [at 42.5 µM] (inactive) | –
35 | O=C1OC(=O)C2C3C=CC(C3)C12 (stereo not given) | -7.6% (inactive) | –
36 | O=C(O)CNCC(=O)O | 2.11% [at 8.39 µM] (inactive) | –
37 | Cn1c(=O)cc(Oc2ccc(F)cc2F)c2cnc(NCC(C)(C)O)nc21 | -3.71% (inactive) | –
38 | C[C@@H](c1ncncc1F)C(O)(Cn1cncn1)c1ccc(F)cc1F (stereo not given in full) | 1.62% [at 42.5 µM] (inactive) | –
39 | CCOC(=O)c1cccnc1 | 5.39% [at 42.5 µM] (inactive) | –
40 | CCC(=O)O[C@]1(C(=O)CCl)[C@@H](C)C[C@H]2[C@@H]3CCC4=CC(=O)C=C[C@]4(C)[C@@]3(F)[C@@H](O)C[C@@]21C | 2.4% [at 42.5 µM] (inactive) | –
